Laboratory results: PubChem BioAssay (NCATS)
Results filed as inconclusive are left out. Active and inactive are the calls of the source. Unless noted, the call rests on the fitted dose curve; in most records, active means well fitted curve in the direction sought with a large enough effect; inconclusive means small, poorly fitted or top-dose-only effect, or another doubt; inactive means no such curve, though single readings can be large; an effect the other way counts as inactive or inconclusive.

Columns and labels:
[1] = target: Cytochrome P450 1A2 (Homo sapiens) (UniProt P05177); assay: p450-cyp1a2 (AID 410; calls by dose curve; further: potency means the concentration at half of the fitted maximal effect)
Chain of Cytochrome P450 1A2 (Homo sapiens) (P05177 whole entry, looked up): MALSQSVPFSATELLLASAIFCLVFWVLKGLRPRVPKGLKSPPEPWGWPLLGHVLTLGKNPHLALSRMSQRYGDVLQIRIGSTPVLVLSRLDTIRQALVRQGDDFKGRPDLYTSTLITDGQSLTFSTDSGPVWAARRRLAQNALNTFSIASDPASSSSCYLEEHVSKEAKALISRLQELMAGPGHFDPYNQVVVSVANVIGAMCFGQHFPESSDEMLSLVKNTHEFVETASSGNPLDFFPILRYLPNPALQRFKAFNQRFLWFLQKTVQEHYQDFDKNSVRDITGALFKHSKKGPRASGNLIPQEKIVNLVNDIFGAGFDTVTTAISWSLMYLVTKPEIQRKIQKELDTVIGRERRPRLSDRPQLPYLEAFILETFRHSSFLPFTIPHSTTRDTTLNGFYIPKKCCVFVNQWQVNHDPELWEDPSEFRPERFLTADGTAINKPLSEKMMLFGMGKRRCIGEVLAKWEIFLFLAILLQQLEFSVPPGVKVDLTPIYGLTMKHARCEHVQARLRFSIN
Method in brief: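 20nM CYP1A2, 100uM Luciferin-ME (=Km), 100mM KPO4; cpd 10 min RT; +NADPH regen, 60 min RT; stop/detect 20 min; luminescence. Normalized to furafylline 57 uM = full inhibition.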

[2] = target: Glucocorticoid receptor (Homo sapiens) (UniProt P04150); assay: GR-GFP Redistribution (AID 450;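 active means compounds whose dose series gives a full or clear partial fitted curve of increased nuclear translocation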; further: potency means the concentration at half of the fitted maximal effect)
Chain of Glucocorticoid receptor (Homo sapiens) (P04150 whole entry, looked up, the tested form may be a part): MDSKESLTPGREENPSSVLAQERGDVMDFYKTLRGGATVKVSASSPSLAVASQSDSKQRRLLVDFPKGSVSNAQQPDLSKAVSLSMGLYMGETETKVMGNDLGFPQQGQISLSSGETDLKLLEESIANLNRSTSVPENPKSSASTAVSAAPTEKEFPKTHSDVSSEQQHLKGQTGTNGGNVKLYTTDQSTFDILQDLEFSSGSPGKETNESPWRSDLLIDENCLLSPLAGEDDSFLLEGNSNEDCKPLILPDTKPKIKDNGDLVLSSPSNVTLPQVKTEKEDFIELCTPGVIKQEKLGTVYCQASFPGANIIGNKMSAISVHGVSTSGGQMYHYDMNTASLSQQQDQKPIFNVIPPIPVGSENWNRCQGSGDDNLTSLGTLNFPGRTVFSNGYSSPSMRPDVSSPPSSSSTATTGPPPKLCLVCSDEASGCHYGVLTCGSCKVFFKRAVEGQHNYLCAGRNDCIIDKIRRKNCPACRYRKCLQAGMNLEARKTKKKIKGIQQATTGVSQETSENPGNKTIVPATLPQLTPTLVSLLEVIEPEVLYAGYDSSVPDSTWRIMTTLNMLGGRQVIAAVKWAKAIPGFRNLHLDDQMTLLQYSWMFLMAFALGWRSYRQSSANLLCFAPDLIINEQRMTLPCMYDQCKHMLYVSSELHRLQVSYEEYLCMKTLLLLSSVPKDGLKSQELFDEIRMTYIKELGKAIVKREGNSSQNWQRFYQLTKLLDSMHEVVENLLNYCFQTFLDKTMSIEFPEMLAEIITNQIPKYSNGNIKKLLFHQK

[3] = target: Glucocorticoid receptor (Homo sapiens) (UniProt P04150); assay: GR-EFC Redistribution (AID 451; calls by dose curve; further: potency means the concentration at half of the fitted maximal effect); details: CHO-K1 GR-EFC translocation, beta-gal luminescence, 2 h
Method in brief: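 Translocation of GR-ED fusion to nuclear EA restores b-gal, read by luminescence after 1 h room-temperature detection. Engineered CHO-K1 biosensor cells, 1,000/well, exposed 2 h at 37 C to titrations up to 46 uM final.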

[4] = target: Cytochrome P450 2C9 (Homo sapiens) (UniProt P11712); assay: qHTS Assay for Inhibitors and Substrates of Cytochrome P450 2C9 (AID 883); further: potency means the concentration at half of the fitted maximal effect; nearly all actives have a fitted effect of over 60% in size
Chain of Cytochrome P450 2C9 (Homo sapiens) (P11712 whole entry, looked up): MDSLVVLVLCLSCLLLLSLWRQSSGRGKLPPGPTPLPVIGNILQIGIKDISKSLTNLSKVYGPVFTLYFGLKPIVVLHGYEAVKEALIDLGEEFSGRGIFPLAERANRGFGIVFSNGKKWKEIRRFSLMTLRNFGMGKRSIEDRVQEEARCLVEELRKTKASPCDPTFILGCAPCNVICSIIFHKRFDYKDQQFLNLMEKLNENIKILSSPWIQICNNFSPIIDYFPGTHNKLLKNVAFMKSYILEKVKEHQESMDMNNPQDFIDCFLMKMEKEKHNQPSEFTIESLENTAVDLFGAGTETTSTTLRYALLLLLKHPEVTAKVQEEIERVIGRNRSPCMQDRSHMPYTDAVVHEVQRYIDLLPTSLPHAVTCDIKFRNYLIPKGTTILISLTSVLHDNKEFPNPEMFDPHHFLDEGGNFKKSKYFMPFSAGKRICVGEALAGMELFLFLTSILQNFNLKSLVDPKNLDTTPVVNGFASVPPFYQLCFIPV
Method in brief: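 Turnover of Luciferin-H (100uM, KM) by 10nM human CYP2C9 was measured over 60 min at 37C with NADPH regeneration; inhibitors and some substrates reduce luminescence. Data normalized to sulphaphenazole 57uM.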

[5] = target: Cytochrome P450 3A4 (Homo sapiens) (UniProt P08684); assay: qHTS Assay for Inhibitors and Substrates of Cytochrome P450 3A4 (AID 884); further: potency means the concentration at half of the fitted maximal effect; nearly all actives have a fitted effect of over 50% in size
Chain of Cytochrome P450 3A4 (Homo sapiens) (P08684 whole entry, looked up): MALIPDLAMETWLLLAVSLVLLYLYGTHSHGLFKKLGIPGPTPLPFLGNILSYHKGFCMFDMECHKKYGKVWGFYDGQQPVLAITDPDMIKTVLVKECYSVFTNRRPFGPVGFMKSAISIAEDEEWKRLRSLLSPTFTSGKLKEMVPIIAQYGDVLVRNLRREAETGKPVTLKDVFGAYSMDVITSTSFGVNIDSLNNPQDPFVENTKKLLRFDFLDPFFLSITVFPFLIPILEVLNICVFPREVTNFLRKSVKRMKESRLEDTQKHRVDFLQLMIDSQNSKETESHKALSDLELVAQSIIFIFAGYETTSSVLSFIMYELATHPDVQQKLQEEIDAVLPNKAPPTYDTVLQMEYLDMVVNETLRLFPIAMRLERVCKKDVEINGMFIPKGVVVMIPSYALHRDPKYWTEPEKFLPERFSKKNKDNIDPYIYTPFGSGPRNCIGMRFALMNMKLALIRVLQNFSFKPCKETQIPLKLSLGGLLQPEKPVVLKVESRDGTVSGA
Method in brief: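 Luminescent readout of luciferin produced by CYP3A4 (20 nM) dealkylation of Luciferin-PPXE, 25 uM (its KM). NADPH-driven reaction ran 60 min at RT after 10 min compound preincubation; data scaled to 57 uM ketoconazole as 100% inhibition.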

[6] = target: Cytochrome P450 3A4 (Homo sapiens) (UniProt P08684); assay: qHTS Assay for Activators of Cytochrome P450 3A4 (AID 885); further: nearly all actives have a fitted effect of over 65% in size
Method in brief: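 CYP3A4 activity: Luciferin-PPXE O-dealkylation, 25uM substrate, 200mM KPO4, RT throughout. Read-out is luciferase luminescence; higher values reflect activation.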

[7] = target: Cytochrome P450 2D6 (Homo sapiens) (UniProt P10635); assay: qHTS Assay for Inhibitors and Substrates of Cytochrome P450 2D6 (AID 891); further: nearly all actives have a fitted effect of over 60% in size; further: potency means the concentration at half of the fitted maximal effect
Chain of Cytochrome P450 2D6 (Homo sapiens) (P10635 whole entry, looked up): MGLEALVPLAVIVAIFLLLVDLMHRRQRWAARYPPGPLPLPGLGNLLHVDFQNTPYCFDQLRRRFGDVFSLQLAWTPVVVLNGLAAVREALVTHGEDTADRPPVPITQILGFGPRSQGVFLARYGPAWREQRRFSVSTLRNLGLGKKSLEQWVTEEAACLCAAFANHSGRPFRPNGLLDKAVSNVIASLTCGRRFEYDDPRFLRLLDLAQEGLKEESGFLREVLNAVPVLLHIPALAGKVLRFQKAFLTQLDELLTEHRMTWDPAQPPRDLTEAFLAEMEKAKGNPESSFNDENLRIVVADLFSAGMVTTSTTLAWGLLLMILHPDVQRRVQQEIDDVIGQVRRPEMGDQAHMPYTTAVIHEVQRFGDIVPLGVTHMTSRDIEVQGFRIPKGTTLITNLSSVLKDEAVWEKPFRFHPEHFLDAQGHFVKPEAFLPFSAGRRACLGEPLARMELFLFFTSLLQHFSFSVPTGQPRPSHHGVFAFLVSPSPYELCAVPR
Method in brief: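 Luminescent read-out of luciferin formed by 5 nM human CYP2D6 demethylating 30 uM Luciferin-ME EGE (Km level) over 60 min at room temperature after NADPH regeneration addition. Data normalized to full inhibition by 1.43 uM quinidine.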

[8] = target: DNA dC->dU-editing enzyme APOBEC-3G (Homo sapiens) (UniProt Q9HC16); assay: qHTS for inhibitors of Vif-A3G interactions: Validation (AID 588379)
Chain of DNA dC->dU-editing enzyme APOBEC-3G (Homo sapiens) (Q9HC16 whole entry, looked up): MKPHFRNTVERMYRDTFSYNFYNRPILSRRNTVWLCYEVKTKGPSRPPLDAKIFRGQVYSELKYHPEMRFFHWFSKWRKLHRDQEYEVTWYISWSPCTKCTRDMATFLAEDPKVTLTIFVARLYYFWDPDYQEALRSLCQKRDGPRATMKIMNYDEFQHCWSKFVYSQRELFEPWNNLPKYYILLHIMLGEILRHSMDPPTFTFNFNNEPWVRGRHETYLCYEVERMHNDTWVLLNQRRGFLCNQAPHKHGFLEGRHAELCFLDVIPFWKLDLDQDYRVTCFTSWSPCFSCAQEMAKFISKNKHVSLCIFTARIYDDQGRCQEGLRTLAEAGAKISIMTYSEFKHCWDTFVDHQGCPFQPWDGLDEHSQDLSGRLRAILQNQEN
Method in brief: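 Yellow fluorescence (Ex 488, Em 500-530) of Vif-coexpressing HeLa A3G-eYFP cells, scanned by Acumen cytometer, reports blocked A3G degradation. Cells plated at 700/well overnight at 37 deg C before compound addition, then a further overnight compound incubation at 37 deg C.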

[9] = target: Cytochrome P450 2C19 (Homo sapiens) (UniProt P33261); assay: qHTS Assay for Inhibitors and Substrates of Cytochrome P450 2C19 (AID 899); further: potency means the concentration at half of the fitted maximal effect; nearly all actives have a fitted effect of over 60% in size
Chain of Cytochrome P450 2C19 (Homo sapiens) (P33261 whole entry, looked up): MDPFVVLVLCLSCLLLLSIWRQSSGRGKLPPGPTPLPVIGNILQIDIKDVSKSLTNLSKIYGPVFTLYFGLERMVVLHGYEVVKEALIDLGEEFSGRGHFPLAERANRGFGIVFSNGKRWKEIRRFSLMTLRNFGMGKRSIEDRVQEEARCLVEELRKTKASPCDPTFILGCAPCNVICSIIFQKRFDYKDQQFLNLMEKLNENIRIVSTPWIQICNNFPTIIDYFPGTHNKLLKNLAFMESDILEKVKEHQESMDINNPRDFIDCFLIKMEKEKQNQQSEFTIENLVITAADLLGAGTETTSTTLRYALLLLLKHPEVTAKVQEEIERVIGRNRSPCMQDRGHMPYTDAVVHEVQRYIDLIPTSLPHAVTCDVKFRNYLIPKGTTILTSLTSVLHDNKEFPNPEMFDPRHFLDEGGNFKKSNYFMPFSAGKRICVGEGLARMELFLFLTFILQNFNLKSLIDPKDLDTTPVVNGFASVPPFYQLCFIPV
Method in brief: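 Reactions contain 5nM enzyme, 10uM Luciferin-H EGE (KM) and 50mM KPO4; compound preincubates 10 min at 37C, NADPH regeneration starts turnover for 60 min. Luminescence after detection reagent gives activity.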

[10] = target: Mitogen-activated protein kinase 10 (Mus musculus) (UniProt Q61831); assay: JNK3 AlphaScreen Assay (AID 530; active means well fitted curve in either direction with a large enough effect, not every such curve was filed as active;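 further: kinase came from lysate of stimulated human HepG2 cells; potency means the concentration at half of the fitted maximal effect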)
Method in brief: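 Kinase buffer: 20 mM Tris-HCl pH 7.6, 10 mM MgCl2, 1 mM DTT, 0.1 mM Na3VO4, 0.01% Tween-20; ATP 10 uM. Substrate biotin-GST-cJun(1-79), enzyme from activated HepG2 lysates. Detection by Ser73 phospho-antibody AlphaScreen.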

[11] = target: 3',5'-cyclic-AMP phosphodiesterase 4B (Homo sapiens) (UniProt Q07343); assay: qHTS Assay for Inhibitors of PDE-IV (AID 607; active means well fitted activation curve with a large enough effect in the main read-out, with a control signal flat, not every such curve was filed as active)
Chain of 3',5'-cyclic-AMP phosphodiesterase 4B (Homo sapiens) (Q07343 whole entry, looked up): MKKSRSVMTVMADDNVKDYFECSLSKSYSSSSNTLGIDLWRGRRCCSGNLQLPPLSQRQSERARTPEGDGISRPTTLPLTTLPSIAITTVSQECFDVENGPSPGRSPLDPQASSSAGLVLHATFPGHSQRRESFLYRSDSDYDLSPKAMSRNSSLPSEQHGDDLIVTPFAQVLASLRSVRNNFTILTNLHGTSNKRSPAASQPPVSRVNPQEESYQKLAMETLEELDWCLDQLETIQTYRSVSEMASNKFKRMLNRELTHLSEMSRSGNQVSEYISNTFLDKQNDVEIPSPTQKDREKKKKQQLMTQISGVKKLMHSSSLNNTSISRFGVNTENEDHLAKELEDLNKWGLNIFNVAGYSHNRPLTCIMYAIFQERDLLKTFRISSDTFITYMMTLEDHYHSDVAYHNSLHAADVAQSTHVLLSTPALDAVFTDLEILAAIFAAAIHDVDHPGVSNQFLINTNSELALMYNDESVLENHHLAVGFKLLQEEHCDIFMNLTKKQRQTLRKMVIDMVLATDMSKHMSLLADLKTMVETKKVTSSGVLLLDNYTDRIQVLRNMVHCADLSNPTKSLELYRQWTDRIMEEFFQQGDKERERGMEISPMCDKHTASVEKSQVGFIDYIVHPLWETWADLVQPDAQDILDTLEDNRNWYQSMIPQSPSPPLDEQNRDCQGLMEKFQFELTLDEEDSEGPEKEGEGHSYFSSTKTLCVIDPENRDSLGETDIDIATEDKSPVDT
Method in brief: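 ACTOne HEK293 cells carry a modified cAMP-gated CNG channel and express endogenous PDE4; plated 1000 cells/well, compounds up to 22.9 uM final. Membrane-potential dye fluorescence (ex 535/em 590) was read; parental cells received 10 uM forskolin + 100 uM RO 20-1724.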

Measured: Potency

COc1ccc2oc(-c3ccc(O)cc3)cc(=O)c2c1
inactive: [2] > 46 µM | [3] > 46 µM | [6] | [8]
active: [1] 0.316 µM | [4] 2.51 µM | [5] 3.98 µM | [7] 25.1 µM

COc1ccc([C@@H]2OC[C@]3(COC(C)=O)[C@H](C)C=C(C)[C@@H]2[C@H]3C)cc1
active: [1] 15.8 µM | [9] 6.31 µM
inactive: [2] > 46 µM | [3] > 46 µM | [7]

O=C1C=CC2=C3c4cc(O)c(O)cc4C[C@@]3(O)COC2=C1O
active: [1] 39.8 µM | [10] 0.501 µM | [4] 3.98 µM | [7] 25.1 µM | [9] 6.31 µM
inactive: [2] > 46 µM | [3] > 46 µM

O=c1cc(-c2ccc(O)c(O)c2)oc2cccc(O)c12
active: [1] 0.158 µM | [4] 7.94 µM | [5] 15.8 µM
inactive: [2] > 46 µM | [3] > 46 µM | [11] | [6] | [7] | [8]

O=c1cc(-c2ccccc2O)oc2ccc3ccccc3c12
active: [1] 1 µM | [7] 20 µM
inactive: [2] > 46 µM | [3] > 46 µM | [6] | [8]
